# According to PubChem BioAssay:
# Active and inactive are the calls of the source. Unless noted, how the calls were made is not given here.
# Assays:
# [1] = resazurin metabolic signal in HepG2 cells – cell-based, resazurin fluorescence, 24 h, PK04 Diversity Set, profiling panel (AID 1172); settings: HepG2 viability, higher = more signal; further: test concentration not given here
# [2] = budding yeast growth changes without added modifier – OD600, strain BY4716, 24 h, basal condition, primary screen (AID 1173); settings: S. cerevisiae BY4716 growth, OD600, 24 h; higher = more signal, called active from +8 up or from −8 down
# [3] = viability profiling in MM1S myeloma cells – cell-based, resazurin fluorescence, basal, 24 h, PK04 Diversity Set, profiling panel (AID 1174); settings: higher = more signal, called active from +8 up or from −8 down;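 further: MM1S multiple myeloma cell line; test concentration not given here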
# [4] = molecular target: Dihydroorotate dehydrogenase (quinone), mitochondrial (Plasmodium falciparum (isolate 3D7)) (UniProt Q08210); test: inhibition of P. falciparum DHODH – biochemical, C-terminal His tag, absorbance 600 nm, primary screen (AID 1175); settings: PfDHODH enzyme, DCIP absorbance 600 nm; higher = more signal, called active from +8 up or from −8 down;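 further: recombinant parasite enzyme with a five histidine tag at its C terminus; test concentration not given here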
# [5] = inhibition of PAO1 biofilm formation – strain PAO1, LB-PBS medium, absorbance 600 nm, primary screen (AID 1176); further: test concentration not given here; settings: P. aeruginosa PAO1 growth/biofilm, A600, 12 h; higher = more signal
# [6] = growth modulation of vineyard yeast isolate – strain RM11-1a, OD600, basal, 24 h, primary screen (AID 1177);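 further: cultures grown under basal conditions with no added stressor; test concentration not given here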; settings: S. cerevisiae RM11-1a growth, OD600, 24 h; higher = more signal, called active from +8 up or from −8 down
# [7] = growth of efflux-deficient E. coli DRC39 – strain DRC39, OD650, 24 h, E. coli filamentation inducers, primary screen (AID 1178);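 further: growth measured as culture turbidity by optical density at 650 nm; test concentration not given here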; settings: E. coli DRC39 acrAB, higher = more signal, called active from +8 up or from −8 down
# [8] = growth of efflux-deficient E. coli DRC39 – strain DRC39, OD650, 48 h, E. coli filamentation inducers, primary screen (AID 1179);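 further: screen aims at cell division blockers that make cells filament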; settings: E. coli DRC39 delta-acrAB growth, higher = more signal, called active from +8 up or from −8 down
# [9] = viability profiling in RPMI8226 myeloma cells – cell-based, resazurin fluorescence, basal, 24 h, PK04 Diversity Set, profiling panel (AID 1180); settings: higher = more signal;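 further: RPMI8826 multiple myeloma cell line at 5000 cells per well; test concentration not given here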
# [10] = molecular target: E3 ubiquitin-protein ligase XIAP (Homo sapiens) (UniProt P98170); test: small molecules binding XIAP protein – biophysical, small-molecule microarray, fluorescence 635 nm, primary screen (AID 1181); settings: higher = more signal;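 further: score merges 667 nm emission and signal to noise over triplicate slides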
# E3 ubiquitin-protein ligase XIAP (Homo sapiens), sequence (P98170 whole entry, looked up): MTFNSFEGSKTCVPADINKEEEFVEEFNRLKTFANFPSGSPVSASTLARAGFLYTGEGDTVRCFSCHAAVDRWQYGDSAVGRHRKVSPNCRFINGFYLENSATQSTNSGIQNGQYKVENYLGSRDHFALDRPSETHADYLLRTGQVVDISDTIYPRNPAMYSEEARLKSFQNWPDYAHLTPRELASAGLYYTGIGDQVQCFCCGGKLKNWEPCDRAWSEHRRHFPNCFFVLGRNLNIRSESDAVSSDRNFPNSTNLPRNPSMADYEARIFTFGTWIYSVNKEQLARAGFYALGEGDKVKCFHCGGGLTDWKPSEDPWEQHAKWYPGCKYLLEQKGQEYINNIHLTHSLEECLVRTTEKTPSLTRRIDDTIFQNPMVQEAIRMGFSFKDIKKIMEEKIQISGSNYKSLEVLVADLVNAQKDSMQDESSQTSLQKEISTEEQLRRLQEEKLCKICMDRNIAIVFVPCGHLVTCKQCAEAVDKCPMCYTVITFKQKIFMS
# Dihydroorotate dehydrogenase (quinone), mitochondrial (Plasmodium falciparum (isolate 3D7)), sequence (Q08210 whole entry, looked up): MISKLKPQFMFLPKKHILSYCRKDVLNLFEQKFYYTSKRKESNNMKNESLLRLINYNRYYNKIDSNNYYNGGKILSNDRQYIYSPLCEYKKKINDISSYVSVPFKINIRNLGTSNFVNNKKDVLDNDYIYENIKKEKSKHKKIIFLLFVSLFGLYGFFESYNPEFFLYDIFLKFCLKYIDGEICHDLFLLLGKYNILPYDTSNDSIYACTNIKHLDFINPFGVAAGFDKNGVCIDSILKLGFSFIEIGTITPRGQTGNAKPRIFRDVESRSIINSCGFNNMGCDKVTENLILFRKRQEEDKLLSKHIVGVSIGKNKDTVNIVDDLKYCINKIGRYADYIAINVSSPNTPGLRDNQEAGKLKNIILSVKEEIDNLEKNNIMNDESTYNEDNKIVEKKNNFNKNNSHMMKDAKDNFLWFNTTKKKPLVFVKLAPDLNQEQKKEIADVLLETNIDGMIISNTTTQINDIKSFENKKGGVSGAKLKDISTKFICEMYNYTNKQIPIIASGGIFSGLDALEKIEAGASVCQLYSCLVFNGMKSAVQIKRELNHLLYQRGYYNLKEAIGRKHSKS
Structure (SMILES),z-score [1],z-score [2],z-score [3],composite z-score [4],z-score [5],z-score [6],z-score [7],z-score [8],z-score [9],composite z-score [10]
COCCCNC(=O)[C@]1(Cc2ccccc2CN=[N+]=[N-])N=C(c2ccc(OCCCO)cc2)O[C@@H]1c1ccccc1CN=[N+]=[N-],-0.504,0.409 (inactive),-2.2 (inactive),0.502 (inactive),1.29 (inactive),-0.605 (inactive),0.445 (inactive),0.0972 (inactive),-2.03,0.0427
CC(=O)NCCCC[C@@H]1NC(=O)[C@H]2C[C@@H](C(=O)NCCCCCN)[C@@H](c3cccc(OCCO)c3)N2C1=O,0.382,-1.74 (inactive),1.18 (inactive),-0.613 (inactive),0.0904 (inactive),-1.1 (inactive),1.03 (inactive),1.24 (inactive),1.5,-0.02
COCCOC(=O)N1C(=O)[C@@]2(c3cc(C#CC4(O)CCCCCC4)ccc31)[C@H](C(=O)NC[C@H](O)c1ccccc1)[C@H]1C(=O)O[C@H](c3ccccc3)[C@H](c3ccccc3)N1[C@@H]2c1ccc(OCCO)cc1,1.49,0.385 (inactive),-0.909 (inactive),-1.38 (inactive),1.05 (inactive),2.73 (inactive),0.608 (inactive),0.187 (inactive),0.0705,0.643
Cc1ccc(S[C@]2(C(=O)O)CC(=O)N(Cc3ccccc3C(F)(F)F)[C@@H]2c2ccc(CO)cc2)cc1,0.44,-0.0891 (inactive),0.478 (inactive),0.52 (inactive),0.127 (inactive),0.383 (inactive),0.232 (inactive),1.14 (inactive),-0.285,-0.313
O=C1OCCC=C[C@H]2OC34C=CCN(Cn5nnc6ccccc65)C(=O)[C@H]3N(CCCCCO)C(=O)[C@@H]4C12 (stereo not given in full),-0.444,0.994 (inactive),0.241 (inactive),-0.951 (inactive),-0.0432 (inactive),0.137 (inactive),0.672 (inactive),0.774 (inactive),0.618,-0.0943
CN(C)CCCN1C(=O)[C@@]2(Cc3ccccc31)c1ccccc1C(=O)N(Cc1ccccc1)[C@H]2c1ccc(CO)cc1,1.18,0.225 (inactive),1.04 (inactive),-6.03 (inactive),0.587 (inactive),-0.549 (inactive),0.672 (inactive),-0.245 (inactive),0.246,-0.176
CCC[C@@H]1C[C@@]1(CCC)[C@@H](NC(=O)c1cccs1)c1ccc(Cl)cc1,1.82,-0.779 (inactive),1.19 (inactive),-0.118 (inactive),0.852 (inactive),0.235 (inactive),0.279 (inactive),0.372 (inactive),2.95,-0.193
CO[C@H]1O[C@H](CO)[C@@H](OC(=O)c2ccc(Br)cc2)[C@@H]2OC(=O)[C@H](Cc3cccc(Br)c3)C/C=C/C[C@@H](Cc3cccc(Br)c3)C(=O)O[C@@H]12,-0.673,-0.611 (inactive),-0.402 (inactive),-0.71 (inactive),0.566 (inactive),0.393 (inactive),0.198 (inactive),0.188 (inactive),-1.47,-0.0663
CN1C(=O)C2C=CC(C(O)C3CCCCC3)N(N(c3ccccc3)c3ccccc3)C2C1=O (stereo not given),-0.11,0.495 (inactive),-1.54 (inactive),-0.15 (inactive),0.571 (inactive),0.0139 (inactive),-0.881 (inactive),-0.121 (inactive),-1.54,0.264
C=CCOC(=O)[C@@H]1[C@H]2C(=O)O[C@H](c3ccccc3)[C@H](c3ccccc3)N2[C@H](c2ccc(OCCOC(=O)[C@@H]3C[C@@H]4C(=O)N[C@@H](CCCCNC(C)=O)C(=O)N4[C@@H]3c3ccc(O)cc3)cc2)[C@@]12C(=O)Nc1ccc(I)cc12,0.971,1.8 (inactive),0.668 (inactive),-1.19 (inactive),0.42 (inactive),1.67 (inactive),0.514 (inactive),0.099 (inactive),0.616,0.158
COC(=O)[C@@]1(Cc2ccccc2)[C@H]2c3cc(C(=O)N4CCCC4)n(Cc4ccccc4)c3C[C@H]2CN1C(=O)c1ccccc1,-2.54,0.717 (inactive),-1.12 (inactive),-0.237 (inactive),0.895 (inactive),0.235 (inactive),-0.78 (inactive),-0.591 (inactive),-3.29,0.421
C[C@]12C(=O)N(CCCCCO)[C@@H]3C(=O)N(c4ccc(Cl)cc4)CC=CC31O[C@@H]1/C=C\CCCOC(=O)C12 (stereo not given in full),-0.626,-0.225 (inactive),0.194 (inactive),-0.841 (inactive),-0.677 (inactive),-0.605 (inactive),-0.308 (inactive),-0.175 (inactive),-0.135,0.234
Cc1ccc(C(C)CC(O)C2C=CC3C(=O)N(Cc4ccccc4)C(=O)C3N2n2cnnc2)o1 (stereo not given),-1.13,-9.36 (active),-0.817 (inactive),-0.101 (inactive),0.368 (inactive),-1.4 (inactive),-1.46 (inactive),-1.22 (inactive),-0.841,0.263
[N-]=[N+]=Nc1ccccc1[C@H]1OC(c2ccc(OCCCO)cc2)=N[C@@]1(Cc1ccccc1)C(=O)NCc1ccccc1,-0.171,-1.95 (inactive),-3.89 (inactive),0.928 (inactive),0.124 (inactive),-0.947 (inactive),2.01 (inactive),1.76 (inactive),-3.99,0.0917
COc1cc2c(cc1OC)CN(C(=O)[C@@H]1[C@H]3C(=O)O[C@H](c4ccccc4)[C@H](c4ccccc4)N3[C@H](c3ccc(OCCO)cc3)[C@@]13C(=O)Nc1ccc(C#CCCO)cc13)CC2,-0.0794,0.66 (inactive),0.113 (inactive),1.66 (inactive),2.75 (inactive),1.45 (inactive),0.592 (inactive),-0.13 (inactive),0.768,-0.113
CN(C)CCCCCCNC(=O)[C@@H]1C[C@@H]2C(=O)NCC(=O)N2[C@@H]1c1ccc(O)cc1,-1.01,-1.06 (inactive),-1.26 (inactive),-0.493 (inactive),-0.13 (inactive),-0.832 (inactive),-0.208 (inactive),-0.823 (inactive),-1.35,0.249
C=CCOc1ccc([C@@H]2CC=C(C(=O)OCC)[C@H](c3cccc(Br)c3)N2S(=O)(=O)c2ccc(C)cc2)cc1,-0.696,0.465 (inactive),0.262 (inactive),-1.92 (inactive),0.285 (inactive),-0.897 (inactive),-0.273 (inactive),1.05 (inactive),-0.155,-0.258
COc1ccccc1CN1C(=O)c2ccccc2[C@@H](C(=O)NCC(C)C)[C@@H]1c1ccc(CO)cc1,-1.4,0.352 (inactive),0.897 (inactive),0.769 (inactive),0.31 (inactive),0.777 (inactive),0.547 (inactive),0.347 (inactive),1.02,-0.104
O=C1N(CCS(=O)(=O)c2ccccc2)c2ccccc2[C@H]2OC(c3ccc(OCCCO)cc3)=N[C@@]12CCS(=O)(=O)c1ccccc1,0.248,2.94 (inactive),0.685 (inactive),0.761 (inactive),0.591 (inactive),3.96 (inactive),2.37 (inactive),1.04 (inactive),0.488,0.0197
COC(=O)c1ccc(OC)c(/C=C\CC(CCc2ccccc2)OC(C)=O)c1 (stereo not given),-0.928,-0.527 (inactive),-0.0834 (inactive),-0.162 (inactive),-0.131 (inactive),-0.424 (inactive),0.0214 (inactive),-0.238 (inactive),0.271,-0.253
CC(C)C(CO)N1C(=O)[C@@H]2[C@H]3C(=O)OCC=C[C@H]3OC23C=CCN(Cn2nnc4ccccc42)C(=O)[C@@H]13 (stereo not given in full),0.288,0.959 (inactive),-0.281 (inactive),0.237 (inactive),0.894 (inactive),0.68 (inactive),-0.497 (inactive),-0.708 (inactive),-0.0558,0.175
COCCCNC(=O)[C@]1(Cc2ccccc2)N=C(c2ccc(OCCCO)cc2)O[C@@H]1c1ccccc1N=[N+]=[N-],0.0754,-1.75 (inactive),-2.61 (inactive),0.828 (inactive),-0.674 (inactive),-0.355 (inactive),1.27 (inactive),0.642 (inactive),-2.73,-0.02
